# This excerpt belongs to a sample that is enriched for hits.
# AMA1-RON2 inh = inhibitors of Plasmodium falciparum AMA1-RON2 interaction; Potency, µM (doses to about 58.2 µM), without a hit: at the highest dose activity change, negative = inhibition, actives largely listed as inhibitors; AlphaScreen AMA1-biotinylated RON2 peptide binding; 0.2% of 360,000 active; active = well fitted inhibition curve with a large enough effect; inconclusive = small, poorly fitted or top-dose-only effect; inactive = no such curve, though single readings can be large or run the other way;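 note: potency is the fitted concentration of half-maximal effect; 0% = vehicle wells and -100% = peptide control; nearly all actives have a fitted effect of over 45% in size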
#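 AMA1 (3D7) with his tag at 25 nM final met compounds first, then biotinylated RON2 peptide at 25 nM; detection used donor plus acceptor beads, 10 µg/mL apiece, read by AlphaScreen after 30 min at room temperature.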
# Shiga toxin inh = blocks Shiga toxin action in Vero cells; 9.2% of 290,000 active; Vero cells, Shiga toxin protein synthesis inhibition reporter; AID 2315; inhibition, % at 38.7 µM; in the data active = inhibition mostly above about 28%, no sharp cut-off; inactive = mostly below about 43%; note: 0% is about no effect
# LASV entry inh = inhibitors of Lassa virus binding or cell entry | Potency, µM (highest dose often 37.9 µM), without a hit: at the top dose activity change, negative = inhibition, most hits filed as inhibitors | 1.2% of 300,000 active | Lassa virus pseudotype entry inhibition, cell reporter; calls by dose curve; tested in HEK293 cells; note: potency is the fitted concentration of half-maximal effect; % is set by controls: 0 for no effect and ±100 for the full control effect; nearly all actives have a fitted effect of over 50% in size
# Marburg entry inh = inhibitors of Marburg virus binding or cell entry; Marburg virus pseudotyped entry inhibition, cell reporter; Potency, µM (series often up to 37.8 µM), inactives show at the highest dose activity change, negative = inhibition, usual class: inhibitors; 1.8% of 300,000 active; calls by dose curve; tested in HEK293 cells; note: potency is the fitted concentration of half-maximal effect; % is set by controls: 0 for no effect and ±100 for the full control effect
# CHX counter = affects cycloheximide protein synthesis inhibition readout, counter-screen; 12% of 300,000 active; AID 2314; max response, %; cell reporter, cycloheximide protein synthesis inhibition counterscreen; in the data active = max response mostly above about 13%, no sharp cut-off; inactive = mostly below about 14%; note: read at 38.3 µM for the half of the compounds with a filed dose; 0% is about no effect
# Active calls of the source: *; ? = inconclusive; / = not tested or not shown; + = active, no number; [ ] = remark or other dose.
SMILES,AMA1-RON2 inh,Shiga toxin inh,LASV entry inh,Marburg entry inh,CHX counter
CC(C)Nc1nnc(SCC(=O)Nc2ccc3c(c2)C(=O)c2ccccc2C3=O)s1,-21.8%,70.1*,?,?,40.8*
COc1ccc(C)cc1NC(=O)CSc1nnc(-c2ccc(C)cc2)o1,-0.5%,24.4,/,/,3.5
COc1cccc(C(=O)Nc2ccc3nc4n(c(=O)c3c2)CCCC4)c1,4.6%,55.9*,/,/,22.7*
BrCCOCCOc1ccc2ccccc2c1,17.3%,26.4,8.8%,-4.2%,65.4*
Nc1nc(-c2cc3ccccc3o2)cs1,-3.5%,97.7*,?,-9.7%,32.6*
O=C(CSc1ncccn1)Nc1cc(Cl)ccc1[N+](=O)[O-],1.4%,19.3,-4.1%,-1.0%[14.2 µM],22.6*
O=C(NCC(c1cccs1)N1CCOCC1)c1cc([N+](=O)[O-])cc([N+](=O)[O-])c1 (stereo not given),0.0%,2.1,-0.9%,-25.7%,17.9*
COC(=O)c1ccc(CO/N=C/c2ccc(OC)cc2)o1,-20.3%,58.2*,/,18.4%[46.1 µM],53.0*
CCOc1ccc(NC(=O)c2ccc(CC)s2)c([N+](=O)[O-])c1,-12.6%,34.0*,22.8%,?,23.3*
CCN(CC)C(=O)c1ccc(-c2ccccc2)cc1,-4.7%,+,1.3%,?,16.2*
C/C(=N\Nc1ccc(Cl)cc1)c1ccncc1,6.1%,47.4,-13.7%,-28.1%,21.1*
COn1c(-c2ccccc2)nc2c1CCc1c-2no[n+]1[O-],29.0%,-17.2,13.9%,26.9%,-7.2
CCN(CC)C(=O)c1sc2c(c1C)c(=O)n(-c1ccc(C)c(C)c1)c(=O)n2CC(=O)Nc1ccc(OC)cc1OC,/,/,-2.0%[46.1 µM],/,/
Cc1cc(C(=O)N2CCN(c3cccc(C)c3C)CC2)c2c(C)nn(-c3ccccc3)c2n1,/,/,8.4%[46.1 µM],/,/
FC(F)C(F)(F)c1cc(-c2ccc(Cl)cc2)n[nH]1,1.5%,46.2*,2.7%,-10.5%[14.2 µM],31.4*
O=C1C=C(Nc2ccc(Cl)cc2)C(=O)N1c1ccc(Cl)cc1,-2.2%,-2.9,-0.9%,0.0%,13.3
CC(=O)c1ccc(N2CCN(C(=O)NCc3noc4ccc(C)cc34)CC2)cc1,/,/,-18.2%[46.1 µM],/,/
CCOC(=O)c1c(C)[nH]c(N=Nc2ccccc2)c1C,12.6µM*,82.0*,?,-14.2%,54.5*
CCN(CC)S(=O)(=O)c1ccc(OC)c(NC(=S)Nc2cccc(C)c2)c1,/,28.2,-4.2%,-25.5%,1.3
N#C/C(=C\c1ccncc1)c1nc2c(s1)CCCC2,5.4%,41.8*,/,/,21.3*
Cc1ccc(S(=O)(=O)CCC(=O)N2CCN(c3ccc([N+](=O)[O-])cc3)CC2)cc1,14.1%,4.7,/,/,14.5
NCC(O)COCCC12CC3CC(CC(C3)C1)C2 (stereo not given),13.4%,-25.8,9.7%,-24.4%[46.1 µM],7.4
